Our source for the activity change, negative = inhibition, max response and Potency values is PubChem BioAssay (NCATS).

Results filed as inconclusive are left out. Active and inactive are the calls of the source. Unless noted, calls come from the whole dose curve; as a rule, active = well fitted curve in the direction sought with a large enough effect; inconclusive = small, poorly fitted or top-dose-only effect, or another doubt; inactive = no such curve, though single readings can be large; an effect the other way counts as inactive or inconclusive.

Assay [1] can be described thus: qHTS Assay for Lipid Storage Modulators (AID 1519; calls by dose curve; for activity change, negative = inhibition: % is set by controls: 0 for no effect and ±100 for the full control effect). The settings on record: Drosophila S3 cells, BODIPY lipid droplet/cell ratio, laser cytometry, cells loaded with oleic acid; for activity change, negative = inhibition: at 57.5 µM (top of the series). A digest of the protocol: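 Cells seeded at 5,000 per well were treated with compounds over a concentration series and loaded with oleic acid (400 uM, as added). Lipid droplet fluorescence (488 nm excitation, 500-530 nm channel) was read by laser-scanning cytometry and normalized to 20 uM Triacsin C.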
Background: In qHTS, concentration-response curves come from the screen itself.

The target in assay [2] is DNA repair nuclease/redox regulator APEX1 (Homo sapiens) (UniProt P27695). Description: qHTS Validation Assay for Inhibitors of the Human Apurinic/apyrimidinic Endonuclease 1 (APE1) (AID 1705; note: potency is the fitted concentration of half-maximal effect;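 for activity change, negative = inhibition: TAMRA fluorescence gain over two minutes as APE1 cuts a quenched THF abasic duplex; % is set by controls: 0 for no effect and ±100 for the full control effect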). To be noted: purified APE1 endonuclease activity, fluorescence, titration; series mostly up to 57.1 µM. The essentials:
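Endonuclease activity of human APE1 is followed as dequenching when the enzyme incises a tetrahydrofuran abasic site in a short duplex labelled 5'-TAMRA/3'-BHQ-2 (50 nM final), after 15 min enzyme–compound preincubation at room temperature.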

Assay [3] can be described thus: Counterscreen for APE1 Inhibitors: Fluorescent Dye Displacement Validation Assay (AID 1707).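 Note: plate controls were ThO with dsDNA and no compound for no effect and ThO without dsDNA for full effect.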 The settings on record: fluorescent dye displacement from DNA; series mostly up to 57.1 µM. The essentials: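 Counterscreen flags promiscuous DNA binders: compounds displacing ThO from duplex DNA (abasic THF site, 50 nM) reduce 540 nm emission (480 nm excitation). ThO 250 nM final; Tris-HCl pH 7.5 with NaCl, MgCl2 and Tween-20.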
A general note: The purpose of a counterscreen is to sort out artefacts and off-target activity.

Assay [4] addresses Endonuclease 4 (Escherichia coli (strain K12)) (UniProt P0A6C1). Description: Counterscreen for APE1 Inhibitors: qHTS Validation Assay for Inhibitors of Endonuclease IV (AID 1708). For activity change, negative = inhibition: % is set by controls: 0 for no effect and ±100 for the full control effect. Note: potency is the fitted concentration of half-maximal effect. To be noted: E. coli endonuclease IV, DNA cleavage fluorescence; series mostly up to 57.1 µM. A digest of the protocol: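 Incision of a double-stranded 50 nM TAMRA/BHQ-2 abasic substrate was followed kinetically (525/598 nm, reads every 60 s) after 15 min enzyme–compound preincubation with 2 nM EndoIV in pH 7.5 Tris buffer with MgCl2, DTT and Tween-20; concentration-response format.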

The nature of assay [5]: qHTS for differential inhibitors of proliferation of Plasmodium falciparum line 7G8 (AID 1815).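 For activity change, negative = inhibition: plate controls were vehicle wells for no effect and reference inhibitor wells for full effect.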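 Note: parasite growth measured after three days of incubation.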 Note: potency is the fitted concentration of half-maximal effect. The settings on record: Plasmodium falciparum 7G8 proliferation inhibition; series mostly up to 28.7 µM.
The nature of assay [6]: qHTS for differential inhibitors of proliferation of Plasmodium falciparum line GB4 (AID 1816).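 For activity change, negative = inhibition: 0% = vehicle DMSO and -100% = reference inhibitor.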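 Note: parasite growth measured after 72 h incubation.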 Note: potency is the fitted concentration of half-maximal effect. The settings on record: Potency: Plasmodium falciparum GB4 proliferation inhibition; series mostly up to 28.7 µM.
A short description of assay [7]: qHTS for differential inhibitors of proliferation of Plasmodium falciparum line 3D7 (AID 1876). Note: potency is the fitted concentration of half-maximal effect. To be noted: P. falciparum 3D7 proliferation inhibition; series mostly up to 28.7 µM.
Assay [8] is described as follows: qHTS for differential inhibitors of proliferation of Plasmodium falciparum line D10 (AID 1877).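 For activity change, negative = inhibition: plate controls were vehicle wells for no effect and reference inhibitor wells for full effect.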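 Note: parasites grown with compound for 72 h before DNA staining.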 Note: potency is the fitted concentration of half-maximal effect. To be noted: series mostly up to 28.7 µM.
The nature of assay [9]: qHTS for differential inhibitors of proliferation of Plasmodium falciparum line Dd2 (AID 1882).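 For activity change, negative = inhibition: plate controls were DMSO vehicle for no effect and 0.29 µM artemisinin for full effect.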 Note: nearly all actives have a fitted effect of over 65% in size. Note: potency is the fitted concentration of half-maximal effect. To be noted: Potency: Plasmodium falciparum Dd2 proliferation inhibition; series mostly up to 28.7 µM. The essentials:
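SYBR Green DNA fluorescence (ex 485, em 535 nm) after overnight lysis quantifies parasite growth; compound exposure lasted 72 h at 37 C on infected red cells at 2.5% hematocrit, 0.3% parasitemia (final). Artemisinin 0.29 uM and vehicle wells define normalization.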

Assay [10] is described as follows: qHTS for differential inhibitors of proliferation of Plasmodium falciparum line W2 (AID 1883).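 For activity change, negative = inhibition: 0% = vehicle wells and -100% = control inhibitor wells.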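 Note: parasites grown with compound for 72 h before lysis and staining.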 Note: potency is the fitted concentration of half-maximal effect. The settings on record: Potency: Plasmodium falciparum W2 proliferation inhibition; series mostly up to 28.7 µM.
Where [11] appears, read: measured here: cell count channel max response.
The mark [12] stands for this setting: measured here: lipid channel max response.

Sequence of DNA repair nuclease/redox regulator APEX1 (Homo sapiens) (P27695 whole entry, looked up): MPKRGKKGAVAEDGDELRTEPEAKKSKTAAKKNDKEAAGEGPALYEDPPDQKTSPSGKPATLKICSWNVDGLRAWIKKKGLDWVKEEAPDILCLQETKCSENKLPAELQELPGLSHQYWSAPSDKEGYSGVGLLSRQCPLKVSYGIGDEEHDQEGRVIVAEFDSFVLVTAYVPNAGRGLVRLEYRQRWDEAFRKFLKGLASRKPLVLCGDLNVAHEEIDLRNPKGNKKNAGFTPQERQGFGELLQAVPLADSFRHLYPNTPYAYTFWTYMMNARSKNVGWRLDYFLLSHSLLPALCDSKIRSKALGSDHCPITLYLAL

As for `NC(=O)COc1c(F)cc(SCCNS(=O)(=O)c2ccccc2)cc1F`, the activity change, negative = inhibition in assay [1] is -2.33% (inactive). Moreover, the values for the max response in assay [1] (setting [11]) and in [1] (setting [12]) were 1.68% and -0.0137%, respectively. Further, the Potency entry in assay [2], in [3], in assay [4], in [5], in [6] and in assay [7] was “inactive” in each case. The Potency result in [8] and in assay [9] was “inactive” throughout.
Turning to `N[C@@]1(C(=O)O)CC[C@@H](C(=O)O)C1`, the activity change, negative = inhibition in assay [1] is -2.99% (inactive). For the same molecule, the max response in [1] (setting [11]) and in assay [1] (setting [12]) was -46.9% each time. The Potency result in assay [2], in assay [3], in [4], in [5], in assay [6] and in assay [7] was “inactive” each time. For the same molecule, the Potency result in assay [8], in [9] and in assay [10] was “inactive” each time.
As for `O=C1C=CC(=O)C=C1`, in [1], the activity change, negative = inhibition is 0.0539% (inactive). Moreover, the max response in [1] (setting [11]) was -25.7%; in assay [1] (setting [12]), -24.4%. Further, in [2], the Potency is 14.1 µM (active). For the same molecule, the Potency entry in [3], in [4], in [5], in assay [6], in assay [7] and in [8] was “inactive” throughout. The Potency entry in [9] and in assay [10] was “inactive” in each case.
On to `O=c1ccc2[nH]cc(C3=CCNCC3)c2[nH]1`, for which, in assay [1], the activity change, negative = inhibition is 9.75% (inactive). The max response was 9.34% in assay [1] (setting [11]) and 20.6% in [1] (setting [12]).
As for `O=C(O)c1cc[c]([Hg][Cl])cc1`, the activity change, negative = inhibition in [1] was 1.37% (inactive). Also, the values for the max response in assay [1] (setting [11]) and in assay [1] (setting [12]) were -16.6% and -15.1%, respectively. Besides, the Potency entry in [2], in assay [3] and in assay [4] was “inactive” throughout. The Potency in [5] is 3.16 µM (active); in [6] it was 2.51 µM (active); in assay [7], 2.24 µM (active); in [8], 1.12 µM (active); in assay [9], 11.2 µM (active); in [10], 1.41 µM (active).
For `CC1OC1P(=O)(O)O` (stereo not drawn), the activity change, negative = inhibition in [1] is 3.73% (inactive). Further, the max response worked out at 11.8% in assay [1] (setting [11]) and 19.6% in assay [1] (setting [12]). Also, the Potency entry in assay [2], in assay [3], in [4], in assay [5], in assay [6] and in assay [7] was “inactive” throughout. Further, the Potency entry in [8], in assay [9] and in [10] was “inactive” throughout.
Regarding `NCC(CP(=O)(O)O)c1ccc(Cl)cc1` (stereo not drawn), in assay [1], the activity change, negative = inhibition was -3.32% (inactive). Besides, the max response was -42.3% in assay [1] (setting [11]) and -42.6% in assay [1] (setting [12]). The Potency result in assay [2], in assay [3], in assay [5], in assay [6], in assay [7] and in assay [8] was “inactive” throughout. Also, the Potency result in assay [9] and in [10] was “inactive” throughout.
Take `COc1ccc(CNC(=O)/C=C/c2ccc3[nH]cc(CCN(C)C)c3c2)cc1`: the activity change, negative = inhibition in [1] is -4.95% (inactive). For the same molecule, the max response in assay [1] (setting [11]) is -78.1%; in assay [1] (setting [12]), -80.1%. For the same molecule, the Potency entry in [2] and in [3] was “inactive” in each case. Also, the Potency is 11.2 µM (active) in [5]; 11.2 µM (active) in assay [6]; 8.91 µM (active) in [7]; 11.2 µM (active) in assay [8]; 8.91 µM (active) in assay [10].
Regarding `NNC(=O)c1ccc(O)cc1`, the activity change, negative = inhibition in assay [1] was 0.0246% (inactive). For the same molecule, the max response was -17.6% in assay [1] (setting [11]) and -15.4% in assay [1] (setting [12]). Moreover, the Potency result in assay [2], in assay [3], in assay [5], in assay [6], in [7] and in [8] was “inactive” in each case. The Potency entry in [9] and in assay [10] was “inactive” throughout.
As for `CCN(CCCl)Cc1ccccc1Br`, the activity change, negative = inhibition in assay [1] was -2.24% (inactive). The max response turned out to be 32.6% in [1] (setting [11]) and 31.1% in assay [1] (setting [12]). Besides, the Potency entry in assay [2] and in [3] was “inactive” each time. Further, the Potency in assay [6] is 12.6 µM (active); in [7], 10 µM (active); in [10], 11.2 µM (active).
On to `Clc1cc(I)cc(Cl)c1NC1=NCCN1`, for which the activity change, negative = inhibition in assay [1] was 0.0728% (inactive). For the same molecule, the values for the max response in assay [1] (setting [11]) and in assay [1] (setting [12]) were -25.7% and -24.3%, respectively. The Potency result in [2], in [3] and in [9] was “inactive” each time. For the same molecule, the Potency in [10] was 14.1 µM (active).
On to `Cc1o[nH]c(=O)c1CC(N)C(=O)O` (stereo not drawn), for which the activity change, negative = inhibition in [1] was 0.836% (inactive). Besides, the max response in [1] (setting [11]) is -21.1%; in [1] (setting [12]) it was -19%. In addition, the Potency entry in [2], in assay [4], in assay [5], in assay [6], in assay [7] and in assay [8] was “inactive” each time. The Potency entry in [9] and in assay [10] was “inactive” each time.
Turning to `CN(N=O)c1ccc(O)c(O)c1`, in [1], the activity change, negative = inhibition is -1.9% (inactive). Moreover, the values for the max response in [1] (setting [11]) and in assay [1] (setting [12]) were -25.4% and -24.9%, respectively. Also, the values for the Potency in [2] and in assay [4] were 0.501 µM (active) and 8.91 µM (active), respectively. Moreover, the Potency entry in assay [5], in [7], in [8] and in assay [9] was “inactive” each time.
On to `NC(N)=Nc1ccc2[nH]c3c(c2c1)C[C@@]1(O)[C@H]2Cc4ccc(O)c5c4[C@@]1(CCN2CC1CC1)[C@H]3O5`, for which the activity change, negative = inhibition in assay [1] was -5.63% (inactive). The max response was -1.13% in [1] (setting [11]) and -6.88% in assay [1] (setting [12]). The Potency entry in assay [2], in [3], in assay [4], in assay [5], in assay [7] and in [9] was “inactive” each time.
As for `CCCN1CC[C@@H]2c3cc(O)ccc3CC[C@@H]21`, in assay [1], the activity change, negative = inhibition was 1.73% (inactive). Moreover, the figures for the max response in assay [1] (setting [11]) and in assay [1] (setting [12]) were 47.3% and 49.1%, respectively. Further, the Potency result in [2], in assay [3], in assay [7] and in assay [9] was “inactive” throughout. Further, the Potency in assay [10] is 10 µM (active).
Consider `COc1ccc2c(c1OC)C(=O)OC2C1c2cc3c(cc2CCN1C)OCO3` (stereo not drawn), for which the activity change, negative = inhibition in assay [1] was 1.56% (inactive). Further, the max response in assay [1] (setting [11]) amounted to 61%; in assay [1] (setting [12]), 66.1%. The Potency entry in [2], in [3], in [4], in [5], in [7] and in [8] was “inactive” in each case. The Potency entry in assay [9] is “inactive”.
For `N[C@@H](Cn1oc(=O)[nH]c1=O)C(=O)O`, the activity change, negative = inhibition in assay [1] was 3.82% (inactive). The max response in assay [1] (setting [11]) was determined as 22.6%; in assay [1] (setting [12]), 26.9%. In addition, the Potency result in assay [2], in assay [4], in assay [5], in assay [6], in [7] and in assay [8] was “inactive” each time. Further, the Potency entry in [9] and in [10] was “inactive” each time.
Regarding `CCCN(CCC)C1Cc2cc(OC)c(OC)cc2C1`, the activity change, negative = inhibition in [1] was -0.96% (inactive). Moreover, the max response in [1] (setting [11]) is -27.4%; in assay [1] (setting [12]) it was -31.4%. The Potency result in assay [2], in [3], in assay [4], in assay [5], in [7] and in [8] was “inactive” throughout. In addition, the Potency entry in assay [9] and in assay [10] was “inactive” throughout.
`CN1CCc2cccc(Cl)c2CC1`: the activity change, negative = inhibition in assay [1] was 0.882% (inactive). For the same molecule, the max response in assay [1] (setting [11]) was -8.27%; in [1] (setting [12]), -8.1%. The Potency entry in assay [2], in assay [3], in assay [4], in assay [5], in assay [7] and in [8] was “inactive” in each case. Also, the Potency result in assay [9] was “inactive”.
